An excerpt weighted towards active compounds, which were near 4.2% of everything screened.
FXN GAA850 act = increases GAA850 frataxin promoter reporter activity | HEK293 lucGAA850 FXN promoter luciferase reporter, 24 h; percent of 10 µM SAHA response | activation, % at 6 µM | hit rate 0.56% among 360,000 | AID 540364;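 active means activation above the average of all compounds screened plus 3 SD, cutoff fixed separately per campaign, cut at about 7.5% in these data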
Wnt act = activators of Wnt/beta-catenin signaling. activation, % at 9.35 µM. AID 743398. Wnt/beta-catenin reporter cell assay, activator, plate reader. hit rate 1.2% among 300,000; in the data active means activation above about 30%, passing the limit was not always enough; inconclusive means no clear call, values can overlap the other calls
esBAF inh = inhibitors of esBAF chromatin remodeling in mouse ES cells. Bmi1-luciferase knock-in reporter, 24 h; 100% = twice the neutral-well signal. reporter increase, % at 12.5 µM. hit rate 2% among 350,000; in the data active means activation above about 40%; inconclusive means no clear call, values can overlap the other calls;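 further: a rise in the Bmi1 reporter signal indicates esBAF inhibition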
AHR activator = human AHR activation. P35869. AHR-responsive luciferase reporter cells, luminescence. activation, % at 5 µM. hit rate 2.5% among 320,000; in the data active means activation above about 47%
Target sequence (P35869 whole entry, looked up): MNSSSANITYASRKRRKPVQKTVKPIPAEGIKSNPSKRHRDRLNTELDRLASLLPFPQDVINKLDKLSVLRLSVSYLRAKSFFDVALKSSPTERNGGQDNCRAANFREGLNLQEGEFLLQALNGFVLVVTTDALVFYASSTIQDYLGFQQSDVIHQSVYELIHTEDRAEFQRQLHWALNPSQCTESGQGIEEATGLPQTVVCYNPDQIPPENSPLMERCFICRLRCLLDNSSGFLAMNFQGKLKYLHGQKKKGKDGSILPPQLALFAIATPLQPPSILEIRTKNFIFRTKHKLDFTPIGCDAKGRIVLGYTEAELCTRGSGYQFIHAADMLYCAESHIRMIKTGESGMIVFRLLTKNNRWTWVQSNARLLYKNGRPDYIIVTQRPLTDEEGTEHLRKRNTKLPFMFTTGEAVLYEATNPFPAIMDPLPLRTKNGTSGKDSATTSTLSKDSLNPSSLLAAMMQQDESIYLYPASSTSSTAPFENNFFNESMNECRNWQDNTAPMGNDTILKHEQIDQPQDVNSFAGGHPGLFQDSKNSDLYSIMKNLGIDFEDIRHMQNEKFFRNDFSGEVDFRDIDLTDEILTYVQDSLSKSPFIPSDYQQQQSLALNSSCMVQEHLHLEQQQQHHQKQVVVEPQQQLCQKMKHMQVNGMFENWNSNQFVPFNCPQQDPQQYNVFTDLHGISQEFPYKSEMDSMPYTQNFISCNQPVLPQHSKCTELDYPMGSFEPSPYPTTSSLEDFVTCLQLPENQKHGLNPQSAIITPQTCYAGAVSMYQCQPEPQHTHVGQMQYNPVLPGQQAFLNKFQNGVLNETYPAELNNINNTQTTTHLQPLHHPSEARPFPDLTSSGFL
MITF TRPM1 HTS = activators of MITF-driven TRPM1 promoter activity in SK-MEL-5 cells | hit rate 0.75% among 300,000 | activation, % at 12.5 µM | AID 588334 | SK-MEL-5 TRPM1-promoter luciferase, 24 h; % of positive control, neutral wells = 0;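 active means mean activation of at least 80% with every replicate also reaching 80%; inconclusive means mean reaches 80% but some replicate falls short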
AHR act confirm = confirmation of human aryl hydrocarbon receptor activators; shares compounds with AHR activator; AID 2845; activation, % at 9 µM; human cells, AHR-responsive luciferase reporter, luminescence; hit rate 87% among 2,300; in the data active means activation above about 49%;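 further: HepG2 hepatoma cells carrying a DRE-driven firefly luciferase reporter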
PXR counter = PXR activation, counter-screen for AHR activators | activation, % at 11.6 µM | hit rate 88% among 2,300 | shares compounds with AHR activator | cell-based PXR reporter, luciferase luminescence | AID 434939; in the data active means activation above about 11%;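 further: human hepatoma DPX-2 cells expressing full-length human PXR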
Of the large screens only hits and unclear results are named; the others gave an inactive call (follow-up assays come after a bar, where shown).

CC(C)NC(=O)N(C)C[C@H]1Oc2ccc(NS(=O)(=O)c3cn(C)cn3)cc2CC(=O)N([C@@H](C)CO)C[C@@H]1C	none (no result: FXN GAA850 act, Wnt act, AHR activator, MITF TRPM1 HTS)
COc1cc(NC(=O)C/C(C)=N/NC(=O)c2ccccn2)c(OC)cc1Cl	AHR activator 113.5 | AHR act confirm 70.2 | PXR counter 13.6
Cc1ccc(CSc2nc3ccccc3cc2C=O)cc1	AHR activator 81.6 (no result: MITF TRPM1 HTS) | AHR act confirm 72.0 | PXR counter 15.0
COc1cc(NC(=O)C/C(C)=N/NC(=O)C(=O)NCCO)c(OC)cc1Cl	AHR activator 81.5 (no result: esBAF inh, MITF TRPM1 HTS) | AHR act confirm inactive | PXR counter 10.7
Cc1cccc(N2CN(Cc3ccco3)CNC2=S)c1	none (no result: esBAF inh)
O=C(NNc1nc2cc3c(cc2s1)OCO3)c1cccc(F)c1	esBAF inh 47.2, AHR activator 76.8
Cc1ccc(C(=O)Nc2ccc3c(c2)OCCO3)cc1	none (no result: AHR activator, MITF TRPM1 HTS)
Cc1cccc(/C=N/NC(=O)c2cccc(NC(=O)c3ccccc3)c2)n1	AHR activator 106.0 | AHR act confirm 102.3 | PXR counter 27.9
C[C@@H]1CCCCO[C@@H](CN(C)CC2CCCCC2)[C@@H](C)CN([C@@H](C)CO)C(=O)c2cc(NC(=O)c3ccccc3)ccc2O1	none (no result: FXN GAA850 act, Wnt act, AHR activator, MITF TRPM1 HTS)
Cn1ncc(Cl)c1C(=O)Nc1cccc(Cl)c1	AHR activator 84.0 (no result: MITF TRPM1 HTS) | AHR act confirm 105.5 | PXR counter 23.4
COC(=O)c1c(-c2ccc(Br)cc2)noc1N	esBAF inh 56 (no result: MITF TRPM1 HTS)
COc1ccc(S(=O)(=O)Nc2ccc3c(c2)C(=O)N([C@H](C)CO)C[C@H](C)[C@H](CN(C)Cc2ccncc2)OCCCC[C@H](C)O3)cc1	none (no result: FXN GAA850 act, Wnt act, AHR activator, MITF TRPM1 HTS)
O=[N+]([O-])c1ccc(N/N=C\c2ccccc2OCc2ccccc2)cc1	AHR activator 84.7 (no result: esBAF inh) | AHR act confirm 61.9 | PXR counter 46.3
NNC(=O)c1cn2ccccc2n1	none (no result: Wnt act)
COc1ccc(C(=O)Nc2ccccc2-c2nnn(CC(=O)NCc3ccco3)n2)cc1	AHR activator 103.2 (no result: Wnt act) | AHR act confirm inactive | PXR counter 25.8
N#C[C@@H]1[C@H](c2ccc(C3=CCCCC3)cc2)[C@H](CO)N1C(=O)Nc1ccccc1F	none (no result: FXN GAA850 act, Wnt act, AHR activator, MITF TRPM1 HTS)
O=C(NCCCn1ccnc1)c1ccc(Cl)cc1[N+](=O)[O-]	none (no result: esBAF inh)
C=CCc1ccccc1OCCOc1ccc([N+](=O)[O-])cc1/C=N/NC(N)=O	AHR activator 111.1 (no result: esBAF inh) | AHR act confirm 89.5 | PXR counter 34.8
CC(C)(C)N1C(=O)[C@H]2[C@@H](c3ccc(Br)cc3)N3C(=O)N(c4cccc(F)c4)C(=O)[C@@]3(Cc3ccccc3)[C@H]2C1=O	none
O=C(C[C@H]1C[C@H]2c3cc(NC(=O)NC4CCCC4)ccc3O[C@H]2[C@H](CO)O1)NCc1ccccc1F	none (no result: FXN GAA850 act, Wnt act, AHR activator, MITF TRPM1 HTS)
[O-]/[N+](=C\c1ccccc1)c1ccc(Br)cc1	Wnt act 32, esBAF inh 75, AHR activator 88 | AHR act confirm 114 | PXR counter 14
CCOC(=O)c1cc(-c2csc(Nc3ccccc3Cl)n2)on1	none (no result: esBAF inh)
COc1cccc(/C=C/c2ccc3cccc(O)c3n2)c1OC	Wnt act 53.7, esBAF inh 68.8, AHR activator 81.4 | AHR act confirm 65.0 | PXR counter 13.1
Cc1cc(C)nc(NC(=O)c2ccc(Cl)c([N+](=O)[O-])c2)n1	none (no result: esBAF inh)
COc1cccc(-n2c(SCC(=O)NCCC3=CCCCC3)nc3n[nH]c(C)c3c2=N)c1	AHR activator 82.3 (no result: FXN GAA850 act, Wnt act, esBAF inh, MITF TRPM1 HTS) | AHR act confirm 91.0 | PXR counter 160.8
COCC(=O)N1[C@H](C(=O)N2CCCCC2)[C@@H](CO)[C@@H]2Cn3c(ccc(C4=CCCCC4)c3=O)[C@@H]21	none (no result: FXN GAA850 act, Wnt act, AHR activator, MITF TRPM1 HTS)
Clc1ccc(COc2ccccc2-c2ccnc3ncnn23)cc1	AHR activator 87 (no result: esBAF inh) | AHR act confirm 52 | PXR counter 65
CO[C@H]1CN(C)C(=O)c2cc(NC(=O)c3ccc(F)cc3)ccc2OC[C@@H](C)N(C(C)=O)C[C@@H]1C	none (no result: FXN GAA850 act, Wnt act, AHR activator, MITF TRPM1 HTS)
C[C@@H]1CN([C@H](C)CO)C(=O)c2cc(NC(=O)c3ccncc3)ccc2O[C@@H](C)CCCCO[C@H]1CN(C)S(=O)(=O)c1cn(C)cn1	none (no result: FXN GAA850 act, Wnt act, AHR activator, MITF TRPM1 HTS)
CN1C(=O)c2cc(NC(=O)c3ccc(F)c(F)c3)ccc2OC[C@H]2O[C@@H](CC(=O)N[C@@H]3CCN(Cc4ccccc4)C3)CC[C@H]21	none (no result: FXN GAA850 act, Wnt act, AHR activator, MITF TRPM1 HTS)
CC(=O)N1[C@H](CO)[C@@H](c2ccccc2)[C@@H]1CN(C)C(=O)c1ccccc1F	none (no result: FXN GAA850 act, Wnt act, AHR activator, MITF TRPM1 HTS)
Nc1ccc2nn(-c3cccc4ccccc34)nc2c1	AHR activator 48 (no result: Wnt act, esBAF inh)
Cc1cc(N/N=C/c2cccc(Br)c2)nc2ccccc12	AHR activator 99.7 (no result: esBAF inh) | AHR act confirm 97.2 | PXR counter 33.8
COc1ccccc1C(=O)Nc1ccc(-c2nnn(CC(=O)NCc3ccco3)n2)cc1	AHR activator 130.4 | AHR act confirm 134.5 | PXR counter 29.4
CCOC(=O)CNC(=O)c1cnn2cccnc12	none (no result: Wnt act)
CC(CCc1ccccc1)NC(=O)c1cc2sccc2n1C (stereo not given)	none (no result: esBAF inh)
O=C(C1CCCCC1)N1C[C@H]2[C@@H](c3ccccc31)[C@H](CO)N2C(=O)c1ccccc1	none (no result: FXN GAA850 act, Wnt act, AHR activator, MITF TRPM1 HTS)
Cc1c(/C(Cc2ccccc2)=N/O)c2ccccc2n1C	AHR activator 88.4 (no result: Wnt act) | AHR act confirm 111.1 | PXR counter 178.2
COc1ccc(C)c2sc(NC(=O)C3=COCCO3)nc12	AHR activator 83.9 | AHR act confirm 66.2 | PXR counter 19.4
CCCCNC(=O)c1sc2ncnc(N3CCc4ccccc4C3)c2c1C	AHR activator 98.6 | AHR act confirm 101.7 | PXR counter 23.5
O=c1oc2ccccc2cc1-c1nnc(NCc2ccco2)s1	Wnt act 72 (no result: MITF TRPM1 HTS)
Cn1c(SCC(=O)Nc2ccccc2)nc2c([nH]c3ccccc32)c1=O	AHR activator 53
O=C(OCc1ccccc1)N1CCC2CC1c1cc(N3CCOCC3)ccc12 (stereo not given)	none (no result: AHR activator)
Cc1ccccc1N1CC(C(=O)NC2CCCC2)CC1=O (stereo not given)	none
CC(=O)Nc1ccc2c(c1)C(=O)N(C)[C@@H]1CC[C@H](CC(=O)NCc3ccccc3)O[C@@H]1CO2	none (no result: FXN GAA850 act, Wnt act, AHR activator, MITF TRPM1 HTS)
Nc1cccc(C(=O)OCC(=O)Nc2cccc3c2C(=O)c2ccccc2C3=O)c1	none (no result: esBAF inh)
C[C@@H]1CN([C@@H](C)CO)C(=O)c2cc(C#CC3CCCC3)cnc2O[C@H]1CN(C)C(=O)c1ccncc1	none (no result: FXN GAA850 act, Wnt act, AHR activator, MITF TRPM1 HTS)
C[C@@H]1CN([C@H](C)CO)C(=O)Cc2cc(NC(=O)Cn3cnnn3)ccc2O[C@H]1CN(C)C(=O)NC1CCCCC1	none (no result: FXN GAA850 act, Wnt act, AHR activator, MITF TRPM1 HTS)
CC(=O)c1ccc(OCc2cc(C(=O)NC(C)c3cnn(C)c3)no2)cc1 (stereo not given)	none
